DT40 TDP1 CPT – growth inhibition of DT40 Tdp1-/-;hTDP1 cells with camptothecin (screen for TDP1 inhibitors); Potency, µM (doses to about 46.2 µM), for inactives: at the highest dose activity change, negative = growth inhibition, usual class: inhibitors; hit rate 12% among 420,000; chicken DT40 Tdp1-/-;hTDP1 cells + 20 nM CPT, ATP luminescence, 48 h; AID 686979; further: on the % scale 0 is the no-effect control and ±100 the full control effect; nearly all actives have a fitted effect of over 55% in size
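Chicken DT40 Tdp1-/- cells complemented with human TDP1, 400 cells/well, exposed to compounds plus 20 nM camptothecin for at least 48 h at 37 C; viability read as ATP content by CellTiter-Glo luminescence.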
DT40 TDP1 no CPT – qHTS for Inhibitors of human tyrosyl-DNA phosphodiesterase 1 (TDP1): qHTS in cells in absence of CPT; DT40 Tdp1-/- hTDP1 cells, no CPT, ATP luminescence, 48 h; Potency, µM (top dose mostly 46.2 µM), inactives show at the highest dose activity change, negative = growth inhibition, usual class: inhibitors; hit rate 15% among 420,000; AID 686978, 2013; further: on the % scale 0 is the no-effect control and ±100 the full control effect; nearly all actives have a fitted effect of over 55% in size
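Chicken DT40 Tdp1-/- cells stably complemented with human TDP1 were seeded at 400 cells/well with DMSO in place of 20 nM camptothecin. After compound pinning, cells grew at least 48 hr at 37 °C; viability read by CellTiter-Glo luminescence.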
HT1080-NT tox – kills 2HG-producing HT-1080-NT fibrosarcoma cells; HT-1080-NT fibrosarcoma viability, CellTiter-Glo ATP luminescence, 48 h; Potency, µM (highest dose often 46.1 µM), for inactives: at the top dose activity, negative = less viability, usual class: cytotoxic; hit rate 1.6% among 360,000;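 further: NT is the 2HG producing partner of a matched IDH1 knockdown line; 0% = DMSO-treated cells and -100% = media-only wells without cells; nearly all actives have a fitted effect of over 55% in size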
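HT-1080-NT fibrosarcoma cells (2HG-overproducing), 750 cells/well in RPMI with 5% FBS, dosed after 2 h and incubated 48 h at 37C. CellTiter-Glo luminescence normalized to DMSO and no-cell wells; concentration-response curves fitted and classed.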
HepG2 viability – counter-screen for TGF-b inhibitors: cytotoxicity in HepG2 cells; HepG2 CAGA-GFP viability, ATP luminescence, 18 h; Potency, µM (titrated, usually from 46.1 µM), for the others: at the highest dose activity change, negative = cytotoxicity, usual class: cytotoxic; hit rate 0.76% among 410,000; AID 588856
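HepG2 CAGA-GFP cells (1000/well, DMEM with 1% FBS) received compound, then TGF-beta at 500 pg/mL final, and were incubated 18 hours at 37 degrees C. Viability was read by CellTiter-Glo luminescence. Media-only wells were set as complete cell-killing and DMSO as no toxicity.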
HT1080 IDH1KD tx – kills HT-1080 cells with IDH1 knockdown. HT-1080 IDH1 knockdown viability, ATP luminescence, 48 h. Potency, µM (series often up to 46.1 µM), inactives show top-dose activity, negative = toxicity, most hits filed as cytotoxic. hit rate 2% among 360,000. AID 686971;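 further: 0% = DMSO wells and -100% = cell-free medium wells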
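Luminescent ATP read-out (CellTiter-Glo, 10 min at room temperature) after 48 h compound exposure at 37 °C gave viability of IDH1-knockdown HT-1080 cells. Activity was normalised to DMSO and cell-free wells, then fitted as concentration-response curves.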
TGFb SMAD3 inh – inhibitors of TGF-b signaling; Potency, µM (titrated, usually from 46.1 µM), for inactives: at the highest dose activity, negative = inhibition, actives largely listed as inhibitors; HepG2 CAGA-GFP TGF-b/SMAD3 reporter, GFP fluorescence, 18 h; TGF-beta stimulated, 500 pg/mL final; AID 588855; hit rate 1.2% among 410,000; further: on the % scale 0 is the no-effect control and ±100 the full control effect; nearly all actives have a fitted effect of over 65% in size
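TGF-beta reporter screen: HEPG2 CAGA-GFP, 1% FBS, 500 pg/mL TGF-beta final, 18 h; per-cell GFP summed per well; curves fitted and categorized by class.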
The depositor's hits bear a star; ? = inconclusive; / = not tested or not shown. Compounds with a hit are over-represented: about 17% of the library has one in this group of screens. The call rests on the fitted dose curve; in most records, active means well fitted curve in the direction sought with a large enough effect; inconclusive means small, poorly fitted or top-dose-only effect, or another doubt; inactive means no such curve, though single readings can be large; an effect the other way counts as inactive or inconclusive. Potency means the concentration at half of the fitted maximal effect.

SMILES	DT40 TDP1 CPT	DT40 TDP1 no CPT	HT1080-NT tox	HepG2 viability	HT1080 IDH1KD tx	TGFb SMAD3 inh
NC(=O)C1CC(=O)N(c2ccc(OCc3ccc(Cl)c(Cl)c3)cc2)C1 (stereo unspecified)	23µM*	?	-7%	-74%	-7%	-23%
COc1ccc(NCc2nnc(SCC(=O)Nc3nc(-c4ccccc4)cs3)n2-c2ccccc2)cc1	4.6µM*	23µM*	-9%	-5%	-12%	-13%
CCN(CC)S(=O)(=O)c1ccc(/C=C/C(=O)OCC(=O)NCc2ccco2)cc1	9.2µM*	?	-7%	-1%	4%	-11%
Cc1cccc(N2CCN(S(=O)(=O)c3ccc4c(c3)C(C(C)C)C(=O)N4)CC2)c1C (stereo unspecified)	5.2µM*	12µM*	/	-57%	/	16µM*
COc1ccc(-c2sc3ccccc3c2-c2ccc(OCCN(C)C)cc2)cc1	?	23µM*	23µM*	-97%	?	?
Fc1ccc(-n2ncc3c(NC4CCCCCC4)ncnc32)cc1	23µM*	23µM*	/	-49%	/	-15%
CCCCCCCCN1C(=O)[C@H](CC(=O)NCc2ccc(C)o2)C[C@@]2(C(=O)OC)CC(C)(C)CC=C12	12µM*	8.2µM*	?	/	?	/
Cc1cccc(C)c1-n1nnnc1C1(C)CCC(=O)N1Cc1cccc(C(F)(F)F)c1 (stereo unspecified)	23µM*	23µM*	-3%	/	8%	/
CCc1ccccc1NC(=O)CN(C)S(=O)(=O)c1cccc2nsnc12	?	1%	/	1%	/	-19%
Cc1ccc(-c2nc(-c3nccc4ccccc34)oc2-c2ccccc2)cc1	?	13µM*	0%	-17%	-1%	-14%
Cc1cnc(C)c(N2CCN(Cc3nc(-c4ccc(C)o4)oc3C)CC2)n1	-20%	?	-2%	-22%	0%	-27%
CCOCC(O)COc1ccc(NC(=O)CC[S+](C)C)cc1 (stereo unspecified)	-2%	-2%	/	/	/	/
S=C(Nc1ccccc1Cl)N(Cc1ccccc1)Cc1cccnc1	14%	16µM*	1%	-4%	-4%	2%
CCCCN(CCCC)CCCNC(=O)C1CC(c2ccc(C(F)(F)F)cc2)=NO1 (stereo unspecified)	?	?	0%	6%	-6%	-15%
CC(C)C[C@H](NC(=O)c1nc[nH]c1C(=O)NCC(=O)OC(C)(C)C)C(=O)OC(C)(C)C	?	?	-16%	-14%	-10%	?
CCOC(=O)COc1ccc(C(=O)c2ccccc2)c(O)c1	1%	-11%	6%	-4%	11%	?
CNC(=O)C1CCC(Cn2c(=O)c3sccc3n(Cc3ccc(F)cc3)c2=O)CC1 (stereo unspecified)	8.2µM*	8.2µM*	/	-6%	/	-3%
CCN(CC(=O)Nc1ccc(OC)cc1)C(=O)c1cc(-c2cccs2)nn1-c1ccccc1	?	16µM*	-3%	-21%	-16%	10%
CN(Cc1ccccc1)C(=O)C1CCN(S(=O)(=O)c2cc([N+](=O)[O-])ccc2Cl)CC1	?	23µM*	2%	-11%	-5%	2%
CCN(Cc1ccccc1)c1ncnc2c1cnn2-c1ccc(F)cc1	-16%	?	/	-18%	/	-10%
COc1ccc(Cl)cc1NC(=O)C(C)OC(=O)C1=NNC(=O)CC1 (stereo unspecified)	-13%	-16%	-2%	-9%	-3%	5%
O=C1ON=C(c2ccc(Cl)cc2)/C1=C/c1ccc(O)cc1	7.3µM*	12µM*	?	-46%	?	?
CCC(Sc1ncc(S(=O)(=O)c2ccc(C)cc2)c(=O)[nH]1)C(=O)Nc1cc(C)ccc1C (stereo unspecified)	/	/	/	-20%	/	-1%
CSc1ccc(C(=O)C2CCCN(Cc3cccn3-c3cccnc3)C2)cc1 (stereo unspecified)	4.6µM*	5.2µM*	?	-10%	-20%	?
COc1ccc(-c2noc(-c3ccc(NC4CCCC4)c([N+](=O)[O-])c3)n2)cc1OC	1%	-5%	/	10%	/	8%
SMILES	DT40 TDP1 CPT	DT40 TDP1 no CPT	HT1080-NT tox	HepG2 viability	HT1080 IDH1KD tx	TGFb SMAD3 inh
O=C1c2[nH]nc(-c3ccccc3O)c2C(c2ccccc2F)N1Cc1ccncc1 (stereo unspecified)	?	?	/	5%	/	25%
Cc1ccc(S(=O)(=O)Nc2cc(C(C(=O)OC(C)C)C(=O)C(F)(F)F)c(O)c3ccccc23)c(C)c1 (stereo unspecified)	?	?	?	-37%	?	-28%
Cn1nc(C(=O)NC2CCCN(Cc3ccccc3F)C2)c2ccccc2c1=O (stereo unspecified)	?	?	-3%	0%	-3%	0%
FC(F)(F)c1cccc(-c2cc3nc(NCCCn4ccnc4)ccn3n2)c1	?	?	?	-13%	?	-17%
CN1CCN(S(=O)(=O)c2ccc(NC(=O)c3ccccc3F)cc2)CC1	1%	?	2%	0%	-1%	1%
COc1cc(OC)cc(-n2c(=O)c3sccc3n(Cc3ccc(F)cc3)c2=O)c1	-19%	?	/	7%	/	19%
CCCCCCSc1ccc([C@H]2N[C@@](Cc3ccccc3)(C(=O)OC)[C@H]3C(=O)N(C)C(=O)[C@@H]23)cc1	?	21µM*	-16%	-4%	-4%	?
Cc1cn([C@H]2C[C@H](O)[C@@H](CNCc3cnc(N4CCOCC4)s3)O2)c(=O)[nH]c1=O	-28%	9%	9%	-2%	7%	4%
Cc1ccc(N=Nc2c(N)[nH]n3c(=O)cc(C)nc23)cc1	?	15µM*	-1%	-39%	-5%	-11%
Oc1c(Br)cc(/C=N/Nc2ccc(Cl)nn2)cc1Br	9%	?	-1%	5%	-10%	4%
O=c1[nH]cnc2c1ncn2[C@@H]1C[C@@H](O)[C@H](CO)O1	?	-27%	?	25%	28%	8%
COc1cccc(CC(=O)Nc2ccc3c(c2)CCC3)c1	-9%	?	-12%	-6%	-23%	4%
COc1ccccc1/C=C/CN1CCCC(CCC(=O)NCc2ccccc2F)C1 (stereo unspecified)	18µM*	21µM*	?	-34%	-20%	-17%

Compound activity as filed in PubChem BioAssay.
